Data reported in PubChem BioAssay AID1159580 (chemical genetic matrix, 2015).
Hit rate of the full screen: of about 5,500 compounds, about 2,000 (36%) were called active. Not shown: some 18% with an inconclusive outcome. No stated cut-off is given here; in the data, active means normalized growth mostly below about 0.91 (no sharp cut-off); inconclusive means no clear call, values can overlap the other calls; inactive means mostly above about 0.92. The list shows a part of the results.

Assay: chemical genetic growth profiling, strain panel (AID 1159580);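 further: tested at 20 µM; growth read once vehicle control cultures reached saturation at 30 °C; 1 = growth at the plate median or of vehicle wells; lower values mean less growth of the strain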
Conditions: S. cerevisiae deletion strains, growth OD

Measured: normalized growth

COc1ccc(Oc2cc(C)nc3ccccc23)cc1
active: locus YEL061C, strain CIN8, hits give low values 0.884 | locus YHR030C, strain SLT2, hits give low values 0.269 | locus YKL190W, strain CNB1, hits give low values 0.906 | locus YLR039C, strain RIC1, hits give low values 0.606 | locus YLR085C, strain ARP6, hits give low values 0.527 | locus YLR262C, strain YPT6, hits give low values 0.701 | locus YPL241C, strain CIN2, hits give low values 0.845 | locus YPR135W, strain CTF4, hits give low values 0.397
inactive: locus YAL013W, strain DEP1, hits give low values 1.01 | locus YBR229C, strain ROT2, hits give low values 1 | locus YDL101C, strain DUN1, hits give low values 1.02 | locus YDL134C, strain PPH21, hits give low values 0.989 | locus YDR150W, strain NUM1, hits give low values 1.02 | locus YGR078C, strain PAC10, hits give low values 1.01 | locus YHR087W, strain rtc3, hits give low values 0.999 | locus YJR043C, strain POL32, hits give low values 1 | locus YJR075W, strain HOC1, hits give low values 1.02 | locus YLR058C, strain SHM2 (second series), hits give low values 1 | locus YML094W, strain GIM5, hits give low values 0.941 | locus YMR219W, strain ESC1, hits give low values 1.01 | locus YMR263W, strain SAP30, hits give low values 1.02 | locus YNL153C, strain GIM3, hits give low values 0.991 | locus YNL298W, strain CLA4 (second series), hits give low values 0.876 | locus YNL322C, strain KRE1, hits give low values 1.01 | locus YNR030W, strain Alg12, hits give low values 0.967 | locus YPL055C, strain LGE1, hits give low values 1.02
